From PubChem
In the library only some 11% were active in any assay of this set; here they are far more common.
HEK293 tox: HEK 293 cell cytotoxicity. HEK 293 viability, ATP luminescence (CellTiter-Glo), 48-72 h. Potency, µM (titrated, usually from 115 µM), without a hit: at the top dose activity change, negative = cytotoxicity, actives largely listed as inhibitors. 94,000 tested, 6.6% active. AID 1345083; active means well fitted curve in the direction sought with a large enough effect; inconclusive means small, poorly fitted or top-dose-only effect, or another doubt; inactive means no such curve, though single readings can be large; an effect the other way counts as inactive or inconclusive; further: on the % scale 0 is the no-effect control and ±100 the full control effect; nearly all actives have a fitted effect of over 60% in size
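Read-out: CellTiter-Glo ATP luminescence. Cells: HEK 293, 250 cells/well. Exposure: 48 or 72 hr, 37 degree Celsius.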
3T3 cytotox: NIH 3T3 cell cytotoxicity; Potency, µM (titrated, usually from 96.7 µM), for inactives: at the top dose activity change, negative = cytotoxicity, most hits filed as inhibitors; 94,000 tested, 4.3% active; NIH 3T3 viability, CellTiter-Glo ATP luminescence, 48-72 h; AID 1345082; active means well fitted curve in the direction sought with a large enough effect; inconclusive means small, poorly fitted or top-dose-only effect, or another doubt; inactive means no such curve, though single readings can be large; an effect the other way counts as inactive or inconclusive; further: on the % scale 0 is the no-effect control and ±100 the full control effect; nearly all actives have a fitted effect of over 55% in size
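Cells were seeded at 400 per well, treated with pin-transferred compound, and kept 48 or 72 hr at 37 °C before CellTiter-Glo addition and luminescence imaging of cellular ATP.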
hNpr1 antagonist: blocks ANP-stimulated signaling of human Npr1 receptor | Potency, µM (highest dose often 46.3 µM), inactives show at the highest dose activity change, negative = inhibition, hits mostly inhibitors | P16066 | AID 1347048 | 76,000 tested, 1.6% active | HEK293 hNpr1 GloSensor cGMP, ANP-stimulated luminescence; further: on the % scale 0 is the no-effect control and ±100 the full control effect; nearly all actives have a fitted effect of over 60% in size
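HEK293 cells stably expressing human Npr1 and cGMP GloSensor pGS-40F, loaded 2 h with 2% GloSensor reagent, given compound 30 min at room temperature. Luminescence read before and 20 min after 0.1 nM hNppA.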
FLuc inh: inhibitors of firefly (Photinus pyralis) luciferase; P08659; purified P. pyralis luciferase, luminescence, biochemical; Potency, µM (highest dose often 115 µM), hits mostly inhibitors; 76,000 tested, 2.5% active; AID 1347043; active means well fitted curve in the direction sought with a large enough effect; inconclusive means small, poorly fitted or top-dose-only effect, or another doubt; inactive means no such curve, though single readings can be large; an effect the other way counts as inactive or inconclusive; further: on the % scale 0 is the no-effect control and ±100 the full control effect; nearly all actives have a fitted effect of over 65% in size
Target sequence (P08659 whole entry, looked up): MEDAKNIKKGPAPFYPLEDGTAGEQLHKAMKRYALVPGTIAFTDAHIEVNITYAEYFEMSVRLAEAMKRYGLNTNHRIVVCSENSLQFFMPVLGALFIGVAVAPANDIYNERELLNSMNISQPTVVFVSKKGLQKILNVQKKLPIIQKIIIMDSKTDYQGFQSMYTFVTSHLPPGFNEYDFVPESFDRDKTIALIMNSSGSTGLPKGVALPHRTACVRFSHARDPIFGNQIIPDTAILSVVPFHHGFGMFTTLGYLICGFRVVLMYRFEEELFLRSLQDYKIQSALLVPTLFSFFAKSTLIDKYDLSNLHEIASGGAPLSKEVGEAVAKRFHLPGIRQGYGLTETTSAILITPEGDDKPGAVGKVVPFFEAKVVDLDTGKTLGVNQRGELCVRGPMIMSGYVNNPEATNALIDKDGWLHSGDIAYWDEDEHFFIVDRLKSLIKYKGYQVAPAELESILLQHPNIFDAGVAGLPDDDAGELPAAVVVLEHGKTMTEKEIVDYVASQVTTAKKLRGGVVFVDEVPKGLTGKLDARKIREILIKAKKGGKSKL
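Luminescence read by CCD imaging after purified firefly luciferase (10nM final) was added to substrate buffer holding 10uM D-luciferin and 10uM ATP, pH 7.5, pre-dosed with compound.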
NPR1 antag cnf: confirmation of human Npr1 natriuretic peptide receptor antagonists. shares compounds with hNpr1 antagonist. HEK293 hNpr1 cGMP GloSensor luminescence, ANP-stimulated. Potency, µM (series often up to 57.6 µM), inactives show at the top dose activity change, negative = inhibition, hits mostly inhibitors. 1,400 tested, 76% active. AID 1347044; further: nearly all actives have a fitted effect of over 70% in size
Npr2 selectivity: antagonizes human Npr2, subtype selectivity check; shares compounds with hNpr1 antagonist; HEK293 hNpr2 GloSensor cGMP luminescence, CNP-stimulated; Potency, µM (doses to about 57.6 µM), for the others: at the highest dose activity change, negative = inhibition, most hits filed as inhibitors; 1,400 tested, 67% active; further: nearly all actives have a fitted effect of over 70% in size
FLuc counter: inhibits firefly luciferase, false Npr1 antagonist flag; 1,400 tested, 0.7% active; AID 1347047; purified FLuc enzyme, luminescence, Km substrate; shares compounds with hNpr1 antagonist; Potency, µM (titrated, usually from 57.6 µM), inactives show at the top dose activity change, negative = inhibition, actives largely listed as inhibitors; active means well fitted curve in the direction sought with a large enough effect; inconclusive means small, poorly fitted or top-dose-only effect, or another doubt; inactive means no such curve, though single readings can be large; an effect the other way counts as inactive or inconclusive; further: series mostly up to about 58 µM; 0% is about no effect
GloSensor cGMP: reduces cGMP signal in GloSensor control cells | shares compounds with hNpr1 antagonist | HEK293 GloSensor cGMP, SNP-stimulated, luminescence | Potency, µM (series often up to 57.6 µM), inactives show at the highest dose activity change, negative = inhibition, hits mostly inhibitors | 1,400 tested, 69% active; further: on the % scale 0 is the no-effect control and ±100 the full control effect; nearly all actives have a fitted effect of over 70% in size
* hit, by the source's call; i = inactive; u = inconclusive; x = no result given; [ ] = dose if it differs, or a comment. Unless noted, the call rests on the fitted dose curve. Potency means the concentration at half of the fitted maximal effect.

SMILES	HEK293 tox	3T3 cytotox	hNpr1 antagonist	FLuc inh	NPR1 antag cnf	Npr2 selectivity	FLuc counter	GloSensor cGMP
COc1cccc(C(=O)N2CCCC2C(=O)N2CCC(N3CCCC3=O)CC2)c1 (stereo not drawn)	i	-0.5%	x	x	x	x	x	x
O=C1NC(=NC2CCCC2)C2(CCN(Cc3ccccc3)C2)N1c1cccnc1 (stereo not drawn)	0.0%	u	x	x	x	x	x	x
COc1cccc(NC(=O)c2ccc(-c3nnc4ccc(NC(=O)C5CCC5)cn34)cc2)c1	-5.4%	0.7%	u	i	24.3µM*	u	1.8%	21.7µM*
COc1ccc(CN(C)C(=O)c2ccc3oc(C)cc3c2)c2cccnc12	u	u	5.01µM*	i	6.85µM*	6.85µM*	1.1%	4.32µM*
CCn1cc2c3c(cccc31)CN(C(=O)Cc1ccc(F)cc1)CC2	u	u	-10.4%	i	x	x	x	x
O=C(c1cccc2[nH]ccc12)N1CCCN(c2cc(-c3ccc(Cl)cc3)[nH]n2)CC1	u	u	10µM*	i	15.3µM*	19.3µM*	u	13.7µM*
O=C(Nc1cccnc1)c1cc(-c2ccccc2F)cc2c1OCCN2Cc1cccnc1	u	39.8µM*	u	i	u	31.4µM*	-15.7%[86.2 µM]	-5.5%[86.2 µM]
COC(=O)c1cccc(NC(=S)N[C@@H]2C=C[C@@H](c3c(C)nn(-c4ccccc4[N+](=O)[O-])c3C)C2)c1	39.8µM*	39.8µM*	12.6µM*	i	19.3µM*	u	-7.9%	24.3µM*
O=C(CCc1nc2ccccc2s1)N1CCC(Cc2noc(-c3ccc(F)cc3)n2)C1 (stereo not drawn)	39.8µM*	u	11.2µM*	i	21.7µM*	21.7µM*	-7.6%	21.7µM*
CC(=O)Nc1ccc(CN2C[C@@H](F)[C@@H](OCc3nc4ccccc4n3C)C2)cc1	-17.7%[172 µM]	u	-9.9%[70.6 µM]	i	x	x	x	x
COc1ccccc1Nc1ccnc(N2CCN(C(C)=O)CC2)n1	4.6%[172 µM]	-24.5%[138 µM]	x	x	x	x	x	x
CCOc1ccccc1NC(=O)Cn1c(-c2cccc(Cl)c2)nc(C)c(CCO)c1=O	u	-15.9%	-15.0%	i	x	x	x	x
COc1ccc(-c2cc(N3CCCN(C(=O)c4ccc(F)c(Cl)c4)CC3)n[nH]2)cc1	u	u	u	i	17.2µM*	13.7µM*	-0.8%	5.7%
O=C(c1cccs1)N1CCN(c2cc(-c3cccs3)[nH]n2)CC1	-31.0%	u	-3.5%	i	x	x	x	x
Cc1ccc(N2Cc3c(NCCCc4ccccc4)ncnc3N(C)CC2=O)cc1	u	u	6.3%	i	x	x	x	x
COc1cc(F)cc(-c2cnc3[nH]cc(CC(=O)NCc4cccnc4)c3c2)c1	u	u	28.2µM*	i	31.4µM*	31.4µM*	u	31.4µM*
COCCc1noc(-c2ccc(N(C)Cc3ccnc(C)c3)nc2)n1	u	-28.5%	-2.5%	i	x	x	x	x
O=C(Nc1ccccc1)c1cc2n(n1)CC(c1ccc(Cl)cc1)OC2 (stereo not drawn)	u	-26.3%	12.6µM*	i	u	u	-1.4%	u
Fc1ccc(CN2CCC(Oc3ccccc3-c3nc(-c4cnccn4)no3)C2)cc1F (stereo not drawn)	25.1µM*	u	-18.2%	i	u	-29.0%	-15.6%	0.0%
CC1=NS(=O)(=O)N(C)C=C1C(=O)OCc1nc(C2CCCCC2)no1	-25.0%	u	12.6µM*	i	21.7µM*	u	-8.0%	17.2µM*
O=C(CC1CCCCN(Cc2ccccc2)C1=O)Nc1ccc(F)cc1F (stereo not drawn)	u	-27.5%	-0.4%	i	x	x	x	x
